Assay [1] is described as follows: ATG_GLI_CIS: Attagene CIS-FACTORIAL HepG2 Assay for human Zinc Finger Protein GLI1 (AID 2282945). The following applies: HepG2, Attagene cis-factorial reporter mRNA, GLI element; actives raise or lower the signal. The essentials:
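HepG2 cells transiently transfected with cis-promoter multiplexed reporter units report endogenous transcription factor activity. After 24 h chemical exposure, reporter mRNA was quantified by RT-PCR, 6-FAM labelling, HpaI digestion and capillary electrophoresis, with bidirectional fitting against DMSO.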

Assay [2] has as its target Bile acid receptor (Homo sapiens) (UniProt Q96RI1). Kind of assay: ATG_IR1_CIS: Attagene CIS-FACTORIAL HepG2 Assay for human Nuclear Receptor Subfamily 1 Group H Member 4 (NR1H4), IR1 submotif (AID 2282946). The following applies: IR1 reporter transcription, actives raise or lower the signal. The method in brief:
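Transient MRTU transfection, HepG2; 24 h dosing; RNA → RT-PCR → 6-FAM primer extension → HpaI digest → capillary electrophoresis fluorescence. Gain/loss of signal fitted relative to DMSO.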

The nature of assay [3]: ATG_ISRE_CIS: Attagene CIS-FACTORIAL HepG2 Assay for human Interferon Regulatory Factor 1 (IRF1) binding to an Interferon-Stimulated Response Element (ISRE) (AID 2282948). To be noted: HepG2 ISRE cis-reporter (Attagene), mRNA transcription readout; actives raise or lower the signal. The method in brief: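 Cell-based cis-reporter assay; HepG2; 24 h exposure; reporter mRNA by RT-PCR plus capillary electrophoresis fluorescence; activity in either direction scored relative to DMSO.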

Assay [4] can be described thus: ATG_M_32_CIS: Attagene CIS-FACTORIAL HepG2 Assay for M32 Transcription Factor (Internal Marker) (AID 2282949).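 Further: background control marker of the multiplexed CIS panel rather than a real target.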 To be noted: HepG2 Attagene cis-factorial M32 reporter, mRNA; actives raise or lower the signal. The essentials: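 Following 24 h chemical exposure of HepG2 cells transiently expressing cis-promoter reporter constructs, reporter transcript levels were determined by RT-PCR with fluorescent labelling and capillary electrophoresis, then fitted bidirectionally against DMSO.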

A short description of assay [5]: ATG_M_06_CIS: Attagene CIS-FACTORIAL HepG2 Assay for M06 Transcription Factor (Internal Marker) (AID 2282950). The following applies: HepG2 Attagene CIS-FACTORIAL M06 internal marker reporter; actives raise or lower the signal. The method in brief:
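Cells (HepG2, transiently carrying cis-driven reporter units) receive chemical for 24 h before RNA isolation. Reporter cDNA is PCR-amplified, FAM-labelled by primer extension, HpaI-digested and sized on a capillary analyser.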

For assay [6], the target named is Hepatocyte nuclear factor 6 (Homo sapiens) (UniProt Q9UBC0). Kind of assay: ATG_HNF6_CIS: Attagene CIS-FACTORIAL HepG2 Assay for human Hepatocyte Nuclear Factor 6 (HNF6) (AID 2282952). The following applies: HepG2 Attagene cis-factorial HNF6 reporter transcription; actives raise or lower the signal. The essentials: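 HepG2, transient MRTU transfection (cis promoters); 24 h chemical exposure; total RNA → oligo(dT) RT → PCR → 6-FAM labelling → HpaI cut → CE; bidirectional fit vs DMSO.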

The target of assay [7] is Heat shock factor protein 1 (Homo sapiens) (UniProt Q00613). As to the kind of experiment: ATG_HSE_CIS: Attagene CIS-FACTORIAL HepG2 Assay for human Heat Shock Transcription Factor 1 (HSE) (AID 2282953). To be noted: HepG2 HSE cis-reporter, Attagene RNA transcription; actives raise or lower the signal. The essentials: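 Liver-derived HepG2 cells carry transiently introduced multiple reporter units governed by cis promoters. Reporter RNA measured 24 h post-dose through reverse transcription, PCR amplification, fluorescent labelling and capillary electrophoresis, normalised to DMSO.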

The nature of assay [8]: ATG_MRE_CIS: Attagene CIS-FACTORIAL HepG2 Assay for human Metal Responsive Element (MRE) (AID 2282954). The following applies: HepG2 MRE cis-reporter transcription, Attagene multiplex; actives raise or lower the signal. The method in brief: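 HepG2 cells transiently transfected with multiple cis-element reporter units measure endogenous MTF1-driven transcription. After 24 h compound exposure, reporter mRNA is quantified by RT-PCR with 6-FAM labelling, HpaI digestion and capillary electrophoresis; bidirectional fits versus DMSO.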

Assay [9] can be described thus: ATG_PBREM_CIS: Attagene CIS-FACTORIAL HepG2 Assay for human Phenobarbital-responsive Enhancer Module (PBREM) (AID 2282955). The following applies: HepG2 PBREM cis-reporter, Attagene multiplexed transcription; actives raise or lower the signal. The essentials: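 Multiplexed cis-reporter readout in human hepatoma HepG2 cells; PBREM-regulated transcript quantified after 24 h exposure by fluorescent RT-PCR fragment analysis. Signal changes up or down fitted relative to DMSO.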

A short description of assay [10]: ATG_PXRE_CIS: Attagene CIS-FACTORIAL HepG2 Assay for human Pregnane X Receptor Element (PXRE) (AID 2282957). To be noted: HepG2 Attagene CIS-FACTORIAL PXRE reporter, mRNA; actives raise or lower the signal. The essentials: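 Transfect HepG2 with MRTUs (cis promoter elements); dose chemical, incubate 24 h; isolate RNA, RT with oligo(dT), PCR, 6-FAM label, HpaI cut, CE. Gain/loss fit vs DMSO.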

A short description of assay [11]: ATG_PPRE_CIS: Attagene CIS-FACTORIAL HepG2 Assay for human Peroxisome Proliferator-activated Response Element (PPRE) (AID 2282958). To be noted: HepG2 PPRE cis-element reporter, Attagene transcription factor profiling; actives raise or lower the signal. The method in brief:
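DMSO served as negative control and baseline for bidirectional curve fitting. Signal came from PPRE-regulated reporter mRNA in HepG2 cells, measured 24 h post-dosing by RT-PCR, 6-FAM primer extension and capillary electrophoresis.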

Assay [12] can be described thus: ATG_RORE_CIS: Attagene CIS-FACTORIAL HepG2 Assay for human RAR-related Orphan Receptor Element (RORE) (AID 2282959). The following applies: HepG2 Attagene cis-factorial RORE reporter, mRNA; actives raise or lower the signal. The method in brief: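 Transfect HepG2 with MRTUs; treat 24 h; extract RNA; RT with oligo(dT); PCR with reporter-specific primers; 6-FAM primer extension; HpaI digest 2 h at 37 C; capillary electrophoresis. Fit vs DMSO, bidirectional.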

A short description of assay [13]: ATG_Sox_CIS: Attagene CIS-FACTORIAL HepG2 Assay for human SRY-box transcription factor (SOX) (AID 2282960). To be noted: HepG2 Attagene cis-factorial SOX reporter, mRNA; actives raise or lower the signal. The method in brief: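 Fluorescence-labelled cDNA fragments from reporter transcripts, sized by CE, give the signal. Cells: HepG2, transiently transfected with cis-regulated reporter units. Exposure 24 h; DMSO negative control; bidirectional curve fitting.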

The target in assay [14] is Transcription factor Sp1 (Homo sapiens) (UniProt P08047). As to the kind of experiment: ATG_Sp1_CIS: Attagene CIS-FACTORIAL HepG2 Assay for human Specificity Protein 1 (Sp1) (AID 2282961). The following applies: HepG2 Sp1 cis-reporter transcription, actives raise or lower the signal. The method in brief: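 Chemicals are dosed onto HepG2 cells transfected with multiple cis-promoter reporter constructs, and after 24 h reporter RNA is reverse-transcribed, PCR-amplified and resolved by capillary electrophoresis for fluorescence quantitation; activity is scored up or down against DMSO.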

The nature of assay [15]: ATG_SREBP_CIS: Attagene CIS-FACTORIAL HepG2 Assay for human Sterol Regulatory Element Binding (SREBP) (AID 2282962). The following applies: HepG2 Attagene cis-factorial SREBP reporter, mRNA; actives raise or lower the signal. The method in brief: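 mRNA induction of transfected cis-promoter reporters in HepG2 cells, 24 h post-dose. Detection: RT-PCR with 6-FAM-labelled products, HpaI digest, capillary electrophoresis. DMSO served as negative control and baseline.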

The target in assay [16] is Signal transducer and activator of transcription 3 (Homo sapiens) (UniProt P40763). As to the kind of experiment: ATG_STAT3_CIS: Attagene CIS-FACTORIAL HepG2 Assay for human Signal Transducer and Activator of Transcription 3 (STAT3) (AID 2282963). The following applies: HepG2, Attagene cis-factorial STAT3 reporter transcription; actives raise or lower the signal. The essentials: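 HepG2 cells transiently transfected with cis-element-driven multiple reporter transcription units; after 24 h chemical exposure, reporter mRNA measured by RT-PCR, 6-FAM primer-extension labelling, HpaI digestion and capillary electrophoresis. Bidirectional fitting versus DMSO baseline.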

A short description of assay [17]: ATG_TA_CIS: Attagene CIS-FACTORIAL HepG2 Assay for human TA Basal Promoter (AID 2282964). To be noted: HepG2 Attagene CIS-factorial TA basal promoter reporter; actives raise or lower the signal. The essentials: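 Background internal-marker endpoint from a 52-component HepG2 cis-reporter panel. Cells treated 24 h; reporter transcripts quantified via RT-PCR and CE fluorescence against DMSO baseline.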

The target in assay [18] is Paired box protein Pax-6 (Homo sapiens) (UniProt P26367). Kind of assay: ATG_Pax6_CIS: Attagene CIS-FACTORIAL HepG2 Assay for human Paired Box 6 (PAX6) (AID 2282956). To be noted: HepG2 CIS-FACTORIAL PAX6 reporter transcription, RNA readout; actives raise or lower the signal. The essentials:
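Multiplexed cis-reporter HepG2 system; 24 h treatment; reporter mRNA read by RT-PCR/CE fluorescence; bidirectional fit vs DMSO.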

Assay [19] has as its target Hypoxia-inducible factor 1-alpha (Homo sapiens) (UniProt Q16665). Kind of assay: ATG_HIF1a_CIS: Attagene CIS-FACTORIAL HepG2 Assay for human Hypoxia Inducible Factor 1 (HIF1A) (AID 2282951). The following applies: HepG2 Attagene cis-factorial HIF1a reporter transcription; actives raise or lower the signal. The essentials: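 Cis-element reporter constructs were transiently transfected into HepG2 cells, which were treated for 24 h; reporter RNA was reverse-transcribed, amplified, labelled and resolved by capillary electrophoresis.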

Activity calls are given as the source filed them. How the source made its calls: active means hit-call score of the fitted dose curve at least 0.9, where 1 is the maximum; inactive means score below 0.9.

Bile acid receptor (Homo sapiens), sequence (Q96RI1 whole entry, looked up): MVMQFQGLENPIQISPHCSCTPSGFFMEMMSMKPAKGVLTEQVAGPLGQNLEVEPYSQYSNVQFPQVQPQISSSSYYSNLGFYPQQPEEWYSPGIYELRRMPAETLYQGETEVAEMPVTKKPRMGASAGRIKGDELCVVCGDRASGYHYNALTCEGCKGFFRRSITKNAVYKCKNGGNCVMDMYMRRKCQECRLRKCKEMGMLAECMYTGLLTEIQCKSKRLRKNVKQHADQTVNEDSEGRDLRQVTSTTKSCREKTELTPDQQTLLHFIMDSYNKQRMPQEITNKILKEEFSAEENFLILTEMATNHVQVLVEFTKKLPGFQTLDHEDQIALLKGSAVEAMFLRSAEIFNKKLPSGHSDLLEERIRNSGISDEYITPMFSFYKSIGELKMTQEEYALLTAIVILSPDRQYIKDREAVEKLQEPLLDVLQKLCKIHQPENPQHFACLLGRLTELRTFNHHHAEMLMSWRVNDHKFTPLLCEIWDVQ
Signal transducer and activator of transcription 3 (Homo sapiens), sequence (P40763 whole entry, looked up): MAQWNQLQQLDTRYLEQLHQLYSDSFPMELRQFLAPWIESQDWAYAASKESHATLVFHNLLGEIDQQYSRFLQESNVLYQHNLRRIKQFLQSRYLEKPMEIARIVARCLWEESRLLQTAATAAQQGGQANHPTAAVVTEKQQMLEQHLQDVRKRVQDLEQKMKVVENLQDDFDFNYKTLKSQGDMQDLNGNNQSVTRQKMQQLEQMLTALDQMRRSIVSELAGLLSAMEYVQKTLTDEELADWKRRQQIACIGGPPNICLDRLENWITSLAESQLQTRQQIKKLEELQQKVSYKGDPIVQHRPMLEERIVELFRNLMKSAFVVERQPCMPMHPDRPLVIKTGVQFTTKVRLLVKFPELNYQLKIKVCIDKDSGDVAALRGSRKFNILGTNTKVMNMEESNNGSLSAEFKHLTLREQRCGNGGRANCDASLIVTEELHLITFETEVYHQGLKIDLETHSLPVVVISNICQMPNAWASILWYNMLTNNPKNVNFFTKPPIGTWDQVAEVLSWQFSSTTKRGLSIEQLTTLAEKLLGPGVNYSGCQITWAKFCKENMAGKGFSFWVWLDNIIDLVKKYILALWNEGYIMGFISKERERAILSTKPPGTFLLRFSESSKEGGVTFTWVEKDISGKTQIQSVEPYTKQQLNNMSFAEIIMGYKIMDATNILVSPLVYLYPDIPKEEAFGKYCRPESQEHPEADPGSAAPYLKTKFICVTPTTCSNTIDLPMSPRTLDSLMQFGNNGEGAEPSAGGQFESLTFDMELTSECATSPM
Hepatocyte nuclear factor 6 (Homo sapiens), sequence (Q9UBC0 whole entry, looked up): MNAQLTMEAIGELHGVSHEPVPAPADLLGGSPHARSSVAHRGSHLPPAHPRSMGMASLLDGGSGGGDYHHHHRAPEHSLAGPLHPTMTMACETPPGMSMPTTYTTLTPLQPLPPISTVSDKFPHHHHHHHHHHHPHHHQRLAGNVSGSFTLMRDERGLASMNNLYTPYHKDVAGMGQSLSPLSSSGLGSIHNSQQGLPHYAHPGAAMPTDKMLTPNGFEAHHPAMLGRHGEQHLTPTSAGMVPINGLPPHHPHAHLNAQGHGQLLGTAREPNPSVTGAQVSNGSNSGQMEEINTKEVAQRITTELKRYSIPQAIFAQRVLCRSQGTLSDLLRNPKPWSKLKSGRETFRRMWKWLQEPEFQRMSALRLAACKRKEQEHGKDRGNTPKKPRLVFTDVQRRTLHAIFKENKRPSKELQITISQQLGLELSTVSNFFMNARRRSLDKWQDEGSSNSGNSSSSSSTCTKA
Paired box protein Pax-6 (Homo sapiens), sequence (P26367 whole entry, looked up): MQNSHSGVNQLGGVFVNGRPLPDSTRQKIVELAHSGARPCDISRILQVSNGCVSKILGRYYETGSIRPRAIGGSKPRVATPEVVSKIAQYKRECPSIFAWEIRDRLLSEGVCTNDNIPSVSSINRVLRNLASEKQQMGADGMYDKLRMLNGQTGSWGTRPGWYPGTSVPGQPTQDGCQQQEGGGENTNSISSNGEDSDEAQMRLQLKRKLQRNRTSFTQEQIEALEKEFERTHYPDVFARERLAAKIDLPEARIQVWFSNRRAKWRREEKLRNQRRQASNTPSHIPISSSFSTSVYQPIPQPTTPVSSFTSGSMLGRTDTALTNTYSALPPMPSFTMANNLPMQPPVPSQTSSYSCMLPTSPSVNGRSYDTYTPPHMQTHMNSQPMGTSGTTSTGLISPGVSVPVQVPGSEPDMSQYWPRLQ
Transcription factor Sp1 (Homo sapiens), sequence (P08047 whole entry, looked up): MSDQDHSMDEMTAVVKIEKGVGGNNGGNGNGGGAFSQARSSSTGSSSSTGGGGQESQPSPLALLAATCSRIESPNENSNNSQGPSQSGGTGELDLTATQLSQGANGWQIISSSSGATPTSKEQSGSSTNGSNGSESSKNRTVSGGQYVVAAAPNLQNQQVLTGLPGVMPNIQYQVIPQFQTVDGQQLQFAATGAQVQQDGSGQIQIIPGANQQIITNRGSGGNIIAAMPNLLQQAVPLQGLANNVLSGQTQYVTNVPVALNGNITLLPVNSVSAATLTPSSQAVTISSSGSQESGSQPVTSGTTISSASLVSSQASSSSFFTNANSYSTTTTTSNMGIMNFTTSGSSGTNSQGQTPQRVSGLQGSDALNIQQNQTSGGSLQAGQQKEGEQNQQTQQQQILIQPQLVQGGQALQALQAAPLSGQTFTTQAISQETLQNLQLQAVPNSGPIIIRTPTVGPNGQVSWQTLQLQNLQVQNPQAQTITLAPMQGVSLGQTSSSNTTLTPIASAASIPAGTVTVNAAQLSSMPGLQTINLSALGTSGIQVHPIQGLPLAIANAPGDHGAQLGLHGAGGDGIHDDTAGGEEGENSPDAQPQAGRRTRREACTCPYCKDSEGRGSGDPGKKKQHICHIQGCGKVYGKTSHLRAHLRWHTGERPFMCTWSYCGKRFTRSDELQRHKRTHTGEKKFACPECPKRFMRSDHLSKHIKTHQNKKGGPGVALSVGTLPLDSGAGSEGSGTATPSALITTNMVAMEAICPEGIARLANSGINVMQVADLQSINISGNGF
Heat shock factor protein 1 (Homo sapiens), sequence (Q00613 whole entry, looked up): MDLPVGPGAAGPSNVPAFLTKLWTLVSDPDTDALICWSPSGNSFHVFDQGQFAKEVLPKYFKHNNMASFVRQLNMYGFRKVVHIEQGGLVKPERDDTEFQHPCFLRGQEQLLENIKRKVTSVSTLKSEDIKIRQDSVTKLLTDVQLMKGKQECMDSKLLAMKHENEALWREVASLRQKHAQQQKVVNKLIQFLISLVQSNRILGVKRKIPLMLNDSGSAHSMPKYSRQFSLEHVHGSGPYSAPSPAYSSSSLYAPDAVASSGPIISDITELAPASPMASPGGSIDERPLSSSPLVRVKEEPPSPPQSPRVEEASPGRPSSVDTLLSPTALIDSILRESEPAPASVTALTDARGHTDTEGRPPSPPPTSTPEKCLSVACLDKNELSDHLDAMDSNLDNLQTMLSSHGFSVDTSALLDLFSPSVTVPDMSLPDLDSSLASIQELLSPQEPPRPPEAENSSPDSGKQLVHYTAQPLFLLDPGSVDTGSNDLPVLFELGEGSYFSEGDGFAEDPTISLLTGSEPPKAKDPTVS
Hypoxia-inducible factor 1-alpha (Homo sapiens), sequence (Q16665 whole entry, looked up): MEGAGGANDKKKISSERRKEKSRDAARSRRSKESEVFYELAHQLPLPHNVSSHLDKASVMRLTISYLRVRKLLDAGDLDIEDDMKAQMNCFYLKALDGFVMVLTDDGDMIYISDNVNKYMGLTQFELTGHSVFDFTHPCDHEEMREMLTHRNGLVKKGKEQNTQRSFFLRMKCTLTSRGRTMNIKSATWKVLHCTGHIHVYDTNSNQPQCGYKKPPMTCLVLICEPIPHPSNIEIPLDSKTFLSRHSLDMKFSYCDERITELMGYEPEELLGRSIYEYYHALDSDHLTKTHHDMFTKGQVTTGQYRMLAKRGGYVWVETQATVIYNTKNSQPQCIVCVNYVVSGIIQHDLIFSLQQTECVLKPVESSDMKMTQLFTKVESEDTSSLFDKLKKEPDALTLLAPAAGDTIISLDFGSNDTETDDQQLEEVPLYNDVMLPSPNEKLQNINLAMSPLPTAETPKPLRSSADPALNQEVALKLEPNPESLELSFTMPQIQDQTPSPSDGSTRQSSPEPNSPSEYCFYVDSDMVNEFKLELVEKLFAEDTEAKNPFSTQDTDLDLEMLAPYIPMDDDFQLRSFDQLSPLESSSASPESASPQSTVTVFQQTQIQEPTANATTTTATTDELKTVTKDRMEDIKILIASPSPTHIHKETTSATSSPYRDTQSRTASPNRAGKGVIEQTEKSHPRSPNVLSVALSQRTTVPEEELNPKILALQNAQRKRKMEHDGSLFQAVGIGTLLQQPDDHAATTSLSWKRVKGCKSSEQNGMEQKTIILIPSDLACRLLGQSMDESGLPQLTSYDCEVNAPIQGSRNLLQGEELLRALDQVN

As for `CCOC(=O)CCC(C)=O`, the molecule was classed as inactive in assay [1], in assay [2], in assay [3], in assay [4], in [5] and in [6]. Further, the molecule was classed as inactive in assay [7], in [8], in assay [9], in assay [10], in assay [11] and in assay [12]. The call in assay [13], in assay [14], in [15], in assay [16] and in [17] was inactive.

As for `CC(C)(C)c1cc(CCC(=O)NCCCCCCNC(=O)CCc2cc(C(C)(C)C)c(O)c(C(C)(C)C)c2)cc(C(C)(C)C)c1O`, the molecule was called inactive in assay [1], in assay [2], in [3], in [4], in assay [5] and in assay [6]. Besides, the call in [7], in assay [8], in [18], in assay [11], in assay [12] and in [13] was inactive. In addition, the molecule was called inactive in assay [14] and in assay [15]. The AC50 in assay [10] is 0.169 µM (active).

Regarding `COC(=O)c1ccc(C=O)cc1`, the molecule was called inactive in assay [1], in assay [2], in assay [3], in assay [4], in assay [5] and in [19]. For the same molecule, the call in assay [6], in assay [7], in assay [8], in assay [9], in assay [10] and in assay [11] was inactive. For the same molecule, the result in [12], in [13], in assay [14] and in [15] was inactive.

Turning to `CC(C)Nc1ccc(NC(C)C)c2c1C(=O)c1ccccc1C2=O`, the outcome in assay [1], in assay [2], in [3], in assay [4], in [5] and in assay [19] was inactive. In addition, the result in [6], in [7], in assay [8], in [9], in assay [18] and in [11] was inactive. The molecule was classed as inactive in assay [12], in assay [13], in assay [14], in assay [15], in [16] and in assay [17]. In assay [10], the AC50 was 0.21 µM (active).

In the case of `CC1=CCC(=O)O1`, the outcome in assay [1], in [2], in assay [3], in [4], in [5] and in assay [19] was inactive. Further, the molecule was called inactive in assay [6], in [7], in assay [8], in assay [9], in [18] and in assay [11]. Moreover, the molecule was called inactive in assay [12], in assay [13], in assay [14], in assay [15], in assay [16] and in [17]. Further, the AC50 in assay [10] was 26.7 µM (active).

Consider `CCOC(=O)CC(=O)C(F)(F)C(F)(F)F`, for which the result in [1], in assay [2], in [3], in assay [4], in assay [5] and in assay [19] was inactive. For the same molecule, the outcome in assay [6], in assay [7], in assay [8], in assay [18], in [11] and in assay [12] was inactive. Also, the outcome in assay [13], in assay [14], in [15], in [16] and in assay [17] was inactive. Moreover, in assay [10], the AC50 is 75.8 µM (active).

With `OCCCCC(F)(F)C(F)(F)C(F)(F)C(F)(F)F`, the molecule was classed as inactive in assay [1], in assay [2], in assay [3], in [4], in [5] and in [19]. Also, the call in [6], in assay [7], in assay [8], in [9], in [18] and in assay [10] was inactive. Besides, the outcome in [11], in [12], in assay [13], in assay [14], in [15] and in assay [16] was inactive. For the same molecule, in assay [17], the call was inactive.
